# From PubChem BioAssay
# Activity calls are given as the source filed them. Cut-off read from the data, not from the text of the source: active = fold change permeability below about 0.7 or above about 1.3; inactive = in between.
# Test: compounds altering in vitro BBB leakiness – cell-based, FITC-avidin fluorescence, HTS, primary screen (AID 1963498); note: test concentration not given here
# Details: brain endothelial barrier, actives lie on both sides
row,Compound,fold change permeability
1,Cc1cc(C)c(S(=O)(=O)N(CCc2cccc(Br)c2)Cc2ccc(-c3cccc(S(C)(=O)=O)c3)cc2)c(C)c1,1.8 (active)
2,C#CCN(C)CCCOc1ccc(Cl)cc1Cl,1.3 (active)
3,NC(N)=NCCC[C@H](NC(=O)[C@@H](N)Cc1ccc(O)cc1)C(=O)O,1.2 (inactive)
4,CN(C)CCCNC(=O)c1ccc(-c2cc(O)c3ncccc3c2)cc1,0.8 (inactive)
5,O=C1NC(c2cccc([N+](=O)[O-])c2)=CCN1c1ccccc1O,0.9 (inactive)
6,Cc1cc(Cn2cnc3c2C[C@@H](C(=O)O)N(C(=O)C(c2ccccc2)c2ccccc2)C3)ccc1N,1 (inactive)
7,CN1C2CCC1CC(OC(=O)c1c[nH]c3ccccc13)C2 (centres undefined),1.6 (active)
8,Nc1nc(-c2ccccc2)c(Br)c(=O)[nH]1,1.7 (active)
9,CCC(=O)c1ccc2c(c1)N(CCCN(C)C)c1ccccc1S2,1.1 (inactive)
10,NC(N)=Nc1nc(CSCC/C(N)=N/S(N)(=O)=O)cs1,0.9 (inactive)
11,N#CSCC(=O)c1ccc(O)c(O)c1,1.1 (inactive)
12,O=c1[nH]c2ccccc2c2ccccc12,1 (inactive)
13,COc1cc(O)cc(CCc2ccc(OC)c(O)c2)c1,1.9 (active)
14,CSc1ccc2c(c1)C(N1CCN(C)CC1)Cc1ccccc1S2 (centres undefined),0.9 (inactive)
15,N#Cc1ccc(-c2csc(NN=C3CCCC3)n2)cc1,1.7 (active)
16,O=c1ccc2ccc(O)c(O)c2o1,1.2 (inactive)
17,CC(=O)N[C@@H](Cc1c[nH]c2ccccc12)C(=O)OCc1cc(C(F)(F)F)cc(C(F)(F)F)c1,0.9 (inactive)
18,O=Nc1c(-c2c(O)[nH]c3cc(Br)ccc23)[nH]c2ccccc12,1.2 (inactive)
19,O=C(Nc1ccncc1)c1cc([N+](=O)[O-])ccc1Cl,1 (inactive)
20,O=C(NCc1cccnc1)c1ccc([N+](=O)[O-])o1,1 (inactive)

row,Compound,fold change permeability
1,C[C@H](C#Cc1ccc(Cc2ccc(F)cc2)s1)N(O)C(N)=O,1.1 (inactive)
2,Nc1nc(Nc2ccccc2)nc2c1ncn2[C@@H]1O[C@H](CO)[C@@H](O)[C@H]1O,0.8 (inactive)
3,O=C1Cc2c([nH]c3ccc(Br)cc23)-c2ccccc2N1,0.7 (active)
4,Cc1cc(C(=O)N2Cc3cnn(C)c3Nc3ccccc32)ccc1CNC(=O)N1CCN(Cc2cc(O)cc(O)c2)CC1,1.2 (inactive)
5,Cc1ccc(CNCC2(F)CCN(C(=O)c3ccc(F)c(Cl)c3)CC2)nc1,1.3 (active)
6,CCCCCCCC/C=C\CCCCCCCC(=O)O,0.9 (inactive)
7,COc1ccc(OCC2c3cc(OC)c(OC)cc3CCN2C(=O)c2cccc(Cl)c2)cc1 (centres undefined),1.6 (active)
8,Nc1ncnc2c1c(-c1cccc(OCc3ccccc3)c1)cn2C1CC(CN2CCC2)C1 (centres undefined),1.1 (inactive)
9,CCN1CCc2nc(N)oc2CC1,1.1 (inactive)
10,NC(=O)c1cc[n+](CC2=C(C(=O)O)N3C(=O)[C@@H](NC(=O)[C@@H](c4ccccc4)S(=O)(=O)[O-])[C@H]3SC2)cc1,0.8 (inactive)
11,Oc1ccccc1O,0.9 (inactive)
12,O=C(O)/C=C\C(=O)Nc1ccc(Oc2cccc(Oc3ccc(NC(=O)/C=C\C(=O)O)cc3)c2)cc1,0.9 (inactive)
13,CC(C)(C)c1ccc(S(=O)(=O)/C=C/C#N)cc1,1.2 (inactive)
14,CN1CC[C@]2(CCN3CCc4c(oc5ccccc45)[C@@H]3C2)N(C)C1=O,1.1 (inactive)
15,Cc1ccc(C(=O)Nc2ccc(S(=O)(=O)O)c3cc(S(=O)(=O)O)cc(S(=O)(=O)O)c23)cc1NC(=O)c1cccc(NC(=O)Nc2cccc(C(=O)Nc3cc(C(=O)Nc4ccc(S(=O)(=O)O)c5cc(S(=O)(=O)O)cc(S(=O)(=O)O)c45)ccc3C)c2)c1,1.3 (active)
16,CCC(=O)Nc1cccc(Oc2nc(Nc3ccc(N4CCN(C)CC4)cc3OC)ncc2Cl)c1,1.2 (inactive)
17,CC(/C=C/c1cccc(Oc2ccc(F)cc2)c1)N(O)C(N)=O (centres undefined),1.1 (inactive)
18,CC(C)N1CCN(S(=O)(=O)c2ccc(NC(=O)c3ccc(C(F)(F)F)cc3[N+](=O)[O-])cc2)CC1,1.4 (active)
19,O=c1n(CCCN2CCN(c3cccc(Cl)c3)CC2)nc2ccccn12,1.1 (inactive)
